# Measurements from the supplement of paper PMC11001985.
# Compound: C#CCNC(=O)CCSSCCC(=O)NCCc1ccc(C=O)c(C=O)c1
# Experiment: lysine labeling ratio R10:1 (500 µM / 50 µM probe), SILAC-ABPP in living cells; higher = lower intrinsic lysine reactivity toward the probe, active = 2 or less
# Settings: HeLa; probe concentrations 500 vs 50 µM
# Outline: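 In PBS at room temperature, living HeLa cells grown with SILAC light or heavy labels were treated with 50 µM or 500 µM of an alkyne-tagged, disulfide-linked lysine probe, with label swaps in both directions. Analysis was by LC-MS/MS on a TIMS-TOF Pro after click to biotin-azide, neutravidin capture and DTT release. For each lysine, R is the median across forward and reverse replicates of the filtered median high-probe/low-probe MS1 peptide ratio, capped at 20.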
# Sequence of UniProt Q99985 (Q99985 whole entry): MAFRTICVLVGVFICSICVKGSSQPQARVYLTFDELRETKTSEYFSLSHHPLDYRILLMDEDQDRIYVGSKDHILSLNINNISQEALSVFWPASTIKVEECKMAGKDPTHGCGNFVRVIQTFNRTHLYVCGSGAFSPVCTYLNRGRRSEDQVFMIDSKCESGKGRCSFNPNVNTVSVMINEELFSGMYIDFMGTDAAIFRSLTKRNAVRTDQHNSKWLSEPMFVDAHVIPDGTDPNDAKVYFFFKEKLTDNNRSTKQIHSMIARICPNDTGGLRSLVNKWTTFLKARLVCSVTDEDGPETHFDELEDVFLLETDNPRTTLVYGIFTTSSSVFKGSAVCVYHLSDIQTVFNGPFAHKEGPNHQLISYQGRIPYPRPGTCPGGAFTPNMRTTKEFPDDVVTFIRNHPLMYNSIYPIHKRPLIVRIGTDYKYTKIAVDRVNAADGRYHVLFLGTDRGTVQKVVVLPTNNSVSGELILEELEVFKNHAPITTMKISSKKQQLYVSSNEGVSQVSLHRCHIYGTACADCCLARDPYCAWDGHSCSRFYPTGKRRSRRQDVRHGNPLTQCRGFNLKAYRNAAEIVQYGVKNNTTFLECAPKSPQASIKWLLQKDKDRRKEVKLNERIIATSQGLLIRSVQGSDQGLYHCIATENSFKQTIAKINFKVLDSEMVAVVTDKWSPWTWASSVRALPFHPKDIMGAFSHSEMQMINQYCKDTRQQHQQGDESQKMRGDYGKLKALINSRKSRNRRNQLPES
# Sequence of UniProt P21796 (P21796 whole entry): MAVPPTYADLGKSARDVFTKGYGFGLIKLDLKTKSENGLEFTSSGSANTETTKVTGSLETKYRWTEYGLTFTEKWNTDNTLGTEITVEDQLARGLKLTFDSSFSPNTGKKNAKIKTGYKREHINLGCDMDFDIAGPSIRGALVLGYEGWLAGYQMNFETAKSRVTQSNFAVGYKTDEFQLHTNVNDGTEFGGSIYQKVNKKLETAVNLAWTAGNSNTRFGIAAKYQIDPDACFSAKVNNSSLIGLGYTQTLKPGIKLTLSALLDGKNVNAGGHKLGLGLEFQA
# Sequence of UniProt P21333 (P21333 whole entry): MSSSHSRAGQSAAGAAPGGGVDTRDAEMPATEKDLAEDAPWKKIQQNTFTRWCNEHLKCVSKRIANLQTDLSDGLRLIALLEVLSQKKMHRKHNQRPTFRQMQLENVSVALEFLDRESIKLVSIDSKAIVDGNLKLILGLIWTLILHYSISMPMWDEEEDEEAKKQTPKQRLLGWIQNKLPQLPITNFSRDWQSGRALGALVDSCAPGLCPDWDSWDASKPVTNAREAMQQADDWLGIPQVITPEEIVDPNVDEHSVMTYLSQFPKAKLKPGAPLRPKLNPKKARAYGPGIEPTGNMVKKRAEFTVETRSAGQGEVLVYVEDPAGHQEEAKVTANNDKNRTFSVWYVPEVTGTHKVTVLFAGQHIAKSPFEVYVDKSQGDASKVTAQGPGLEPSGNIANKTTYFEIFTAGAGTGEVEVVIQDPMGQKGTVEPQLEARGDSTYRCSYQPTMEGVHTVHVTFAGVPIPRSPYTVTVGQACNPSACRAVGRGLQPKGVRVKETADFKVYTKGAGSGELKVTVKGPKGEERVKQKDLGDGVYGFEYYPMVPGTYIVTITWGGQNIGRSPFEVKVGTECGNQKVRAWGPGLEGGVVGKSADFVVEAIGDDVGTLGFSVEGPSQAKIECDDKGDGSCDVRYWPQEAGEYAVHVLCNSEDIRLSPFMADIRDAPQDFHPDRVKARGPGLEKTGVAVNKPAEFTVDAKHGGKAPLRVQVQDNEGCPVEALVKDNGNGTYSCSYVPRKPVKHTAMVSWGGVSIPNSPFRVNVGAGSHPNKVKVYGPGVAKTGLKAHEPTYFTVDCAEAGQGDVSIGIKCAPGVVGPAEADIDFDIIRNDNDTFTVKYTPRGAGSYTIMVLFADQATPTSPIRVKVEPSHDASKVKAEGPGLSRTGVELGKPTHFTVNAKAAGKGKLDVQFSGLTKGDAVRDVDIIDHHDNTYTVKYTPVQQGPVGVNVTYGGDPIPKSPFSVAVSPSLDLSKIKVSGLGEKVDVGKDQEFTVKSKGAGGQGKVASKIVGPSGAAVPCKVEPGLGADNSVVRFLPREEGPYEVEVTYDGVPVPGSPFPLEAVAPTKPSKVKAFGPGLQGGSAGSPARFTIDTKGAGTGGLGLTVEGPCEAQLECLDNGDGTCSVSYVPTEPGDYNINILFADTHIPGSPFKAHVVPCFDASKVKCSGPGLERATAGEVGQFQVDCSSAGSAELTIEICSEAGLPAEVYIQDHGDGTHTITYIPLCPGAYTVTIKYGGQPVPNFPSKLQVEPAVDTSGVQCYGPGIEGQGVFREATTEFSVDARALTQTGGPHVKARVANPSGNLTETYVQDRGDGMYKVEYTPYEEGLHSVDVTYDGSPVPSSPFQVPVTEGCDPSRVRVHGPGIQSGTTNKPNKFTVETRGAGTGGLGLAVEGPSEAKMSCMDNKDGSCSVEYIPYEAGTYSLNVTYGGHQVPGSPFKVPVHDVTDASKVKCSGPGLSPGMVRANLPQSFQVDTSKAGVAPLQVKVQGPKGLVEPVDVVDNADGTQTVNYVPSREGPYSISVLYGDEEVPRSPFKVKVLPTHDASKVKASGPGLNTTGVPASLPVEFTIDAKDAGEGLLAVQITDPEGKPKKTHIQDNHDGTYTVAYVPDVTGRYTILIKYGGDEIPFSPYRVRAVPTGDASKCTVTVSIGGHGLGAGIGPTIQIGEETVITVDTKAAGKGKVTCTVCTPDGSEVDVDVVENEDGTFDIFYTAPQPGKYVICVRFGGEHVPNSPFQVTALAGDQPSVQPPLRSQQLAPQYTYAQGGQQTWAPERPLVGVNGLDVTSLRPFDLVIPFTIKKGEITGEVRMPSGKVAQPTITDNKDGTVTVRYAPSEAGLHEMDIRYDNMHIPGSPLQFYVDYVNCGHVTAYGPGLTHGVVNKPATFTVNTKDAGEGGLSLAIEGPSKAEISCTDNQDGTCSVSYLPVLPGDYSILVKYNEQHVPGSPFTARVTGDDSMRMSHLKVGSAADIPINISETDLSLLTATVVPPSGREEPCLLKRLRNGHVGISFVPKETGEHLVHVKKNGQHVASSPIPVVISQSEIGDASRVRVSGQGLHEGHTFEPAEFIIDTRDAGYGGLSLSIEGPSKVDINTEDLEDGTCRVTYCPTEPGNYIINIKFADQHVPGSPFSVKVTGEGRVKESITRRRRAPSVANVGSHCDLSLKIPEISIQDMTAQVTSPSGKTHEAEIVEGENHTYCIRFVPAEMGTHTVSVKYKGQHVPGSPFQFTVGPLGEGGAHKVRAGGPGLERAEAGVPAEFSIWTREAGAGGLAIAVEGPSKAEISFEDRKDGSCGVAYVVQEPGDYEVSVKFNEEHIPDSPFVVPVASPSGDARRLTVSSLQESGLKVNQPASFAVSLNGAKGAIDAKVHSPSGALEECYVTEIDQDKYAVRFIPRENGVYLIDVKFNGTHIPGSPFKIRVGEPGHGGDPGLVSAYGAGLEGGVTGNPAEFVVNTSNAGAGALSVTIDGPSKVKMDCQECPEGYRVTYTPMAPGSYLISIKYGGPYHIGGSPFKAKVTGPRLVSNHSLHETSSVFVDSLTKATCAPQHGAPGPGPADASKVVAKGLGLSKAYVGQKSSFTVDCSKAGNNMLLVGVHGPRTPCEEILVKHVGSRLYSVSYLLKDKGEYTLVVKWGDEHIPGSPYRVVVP
# Sequence of UniProt P26006 (P26006 whole entry): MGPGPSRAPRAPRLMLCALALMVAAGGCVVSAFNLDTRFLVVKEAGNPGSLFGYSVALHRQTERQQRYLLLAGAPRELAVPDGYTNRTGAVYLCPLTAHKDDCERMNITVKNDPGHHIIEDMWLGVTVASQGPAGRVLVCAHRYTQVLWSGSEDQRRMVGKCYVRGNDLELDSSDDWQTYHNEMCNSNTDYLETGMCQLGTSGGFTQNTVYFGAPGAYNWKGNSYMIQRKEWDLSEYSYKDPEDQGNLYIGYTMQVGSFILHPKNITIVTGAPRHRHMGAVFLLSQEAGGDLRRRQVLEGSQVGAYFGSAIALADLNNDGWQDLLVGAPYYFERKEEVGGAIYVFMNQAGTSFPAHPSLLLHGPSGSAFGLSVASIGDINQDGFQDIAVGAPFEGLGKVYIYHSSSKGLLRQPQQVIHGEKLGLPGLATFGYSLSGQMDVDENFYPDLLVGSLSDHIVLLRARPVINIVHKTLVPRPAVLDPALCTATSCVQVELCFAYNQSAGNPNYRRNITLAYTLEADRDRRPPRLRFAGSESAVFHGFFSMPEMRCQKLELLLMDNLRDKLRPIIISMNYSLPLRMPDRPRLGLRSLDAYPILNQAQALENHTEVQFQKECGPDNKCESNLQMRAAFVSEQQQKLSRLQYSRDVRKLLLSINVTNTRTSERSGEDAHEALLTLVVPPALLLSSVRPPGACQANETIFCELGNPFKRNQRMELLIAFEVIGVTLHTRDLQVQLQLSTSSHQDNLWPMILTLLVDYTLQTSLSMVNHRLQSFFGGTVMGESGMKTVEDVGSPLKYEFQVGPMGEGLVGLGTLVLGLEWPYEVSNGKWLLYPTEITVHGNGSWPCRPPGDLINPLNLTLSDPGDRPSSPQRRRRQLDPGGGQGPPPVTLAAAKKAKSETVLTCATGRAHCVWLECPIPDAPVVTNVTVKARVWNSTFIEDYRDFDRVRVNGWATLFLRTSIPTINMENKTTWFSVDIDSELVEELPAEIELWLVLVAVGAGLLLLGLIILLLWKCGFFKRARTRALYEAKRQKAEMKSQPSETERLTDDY
# Sequence of UniProt Q13347 (Q13347 whole entry): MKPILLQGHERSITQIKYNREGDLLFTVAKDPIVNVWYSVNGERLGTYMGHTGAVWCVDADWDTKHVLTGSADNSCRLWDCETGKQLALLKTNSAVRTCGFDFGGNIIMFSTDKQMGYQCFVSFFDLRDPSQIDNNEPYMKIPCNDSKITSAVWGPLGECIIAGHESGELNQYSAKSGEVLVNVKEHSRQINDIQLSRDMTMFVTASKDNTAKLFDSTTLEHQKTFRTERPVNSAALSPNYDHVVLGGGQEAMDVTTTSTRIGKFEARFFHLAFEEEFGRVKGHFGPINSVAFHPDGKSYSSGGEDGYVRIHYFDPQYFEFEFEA
row,Target,lysine labeling ratio R10:1
1,SHMT2 (lysine site: K103) (UniProt P34897),4.3 (inactive)
2,THBS1 (lysine site: K1103) (UniProt P07996),0.85 (active)
3,FLNA (lysine site: K916) (UniProt P21333),1.76 (active)
4,CLSTN1 (lysine site: K322) (UniProt O94985),0.805 (active)
5,SEMA3C (lysine site: K431) (UniProt Q99985),2.67 (inactive)
6,SFN (lysine site: K49) (UniProt P31947),5.33 (inactive)
7,FLNA (lysine site: K876) (UniProt P21333),4.23 (inactive)
8,EIF3I (lysine site: K2) (UniProt Q13347),2.67 (inactive)
9,SLC3A2 (lysine site: K245) (UniProt P08195),5.72 (inactive)
10,HNRNPM (lysine site: K145) (UniProt P52272),2.08 (inactive)
11,ADGRG2 (lysine site: K592) (UniProt Q8IZP9),2.37 (inactive)
12,INSR (lysine site: K511) (UniProt P06213),2.12 (inactive)
13,UniProt P83731 (lysine site: K97),1.9 (active)
14,L1CAM (lysine site: K998) (UniProt P32004),6.57 (inactive)
15,ITGA3 (lysine site: K897) (UniProt P26006),1.68 (active)
16,UniProt P62805 (lysine site: K17),2.71 (inactive)
17,LTBR (lysine site: K48) (UniProt P36941),4.97 (inactive)
18,VDAC1 (lysine site: K61) (UniProt P21796),1.88 (active)
19,ITGA3 (lysine site: K100) (UniProt P26006),2.42 (inactive)
20,MYH9 (lysine site: K1754) (UniProt P35579),3.66 (inactive)

row,Target,lysine labeling ratio R10:1
1,PLOD2 (lysine site: K358) (UniProt O00469),2.23 (inactive)
2,SEMA3C (lysine site: K547) (UniProt Q99985),2.69 (inactive)
3,UniProt P62269 (lysine site: K47),1.41 (active)
4,FAT4 (lysine site: K2561) (UniProt Q6V0I7),2.59 (inactive)
5,ITGA6 (lysine site: K680) (UniProt P23229),2.82 (inactive)
6,NUCB1 (lysine site: K183) (UniProt Q02818),3.16 (inactive)
7,VDAC1 (lysine site: K274) (UniProt P21796),0.919 (active)
8,FOLR1 (lysine site: K62) (UniProt P15328),5.42 (inactive)
9,BTN2A1 (lysine site: K101) (UniProt Q7KYR7),2.46 (inactive)
10,UniProt Q8WXI7 (lysine site: K13985),7.69 (inactive)
11,UniProt Q13275 (lysine site: K239),1.5 (active)
12,CALD1 (lysine site: K605) (UniProt Q05682),3.32 (inactive)
13,SERPINH1 (lysine site: K94) (UniProt P50454),3.29 (inactive)
14,SEMA3C (lysine site: K724) (UniProt Q99985),4.97 (inactive)
15,PAWR (lysine site: K227) (UniProt Q96IZ0),1.06 (active)
16,PDIA3 (lysine site: K362) (UniProt P30101),2.15 (inactive)
17,UniProt P21589 (lysine site: K478),1.17 (active)
18,UniProt P62826 (lysine site: K99),2.78 (inactive)
19,SLC25A4 (lysine site: K245) (UniProt P12235),1.72 (active)
20,FRAS1 (lysine site: K211) (UniProt Q86XX4),1.36 (active)
